From PubChem BioAssay (NCATS)
Inconclusive results are not listed. Active and inactive are the calls of the source. Unless noted, calls follow the shape of the dose curve; as a rule, active = well fitted curve in the direction sought with a large enough effect; inconclusive = small, poorly fitted or top-dose-only effect, or another doubt; inactive = no such curve, though single readings can be large; an effect the other way counts as inactive or inconclusive.

What was measured:
[1] = target: T1, Hexokinase-4 (Homo sapiens) + Glucokinase regulatory protein (Homo sapiens) (UniProt P35557+Q14397); experiment: qHTS assay for inhibitors of recombinant human GCK-GKRP interaction: Diaphorase-coupled assay (AID 743205)
T1 sequence (P35557 whole entry, looked up): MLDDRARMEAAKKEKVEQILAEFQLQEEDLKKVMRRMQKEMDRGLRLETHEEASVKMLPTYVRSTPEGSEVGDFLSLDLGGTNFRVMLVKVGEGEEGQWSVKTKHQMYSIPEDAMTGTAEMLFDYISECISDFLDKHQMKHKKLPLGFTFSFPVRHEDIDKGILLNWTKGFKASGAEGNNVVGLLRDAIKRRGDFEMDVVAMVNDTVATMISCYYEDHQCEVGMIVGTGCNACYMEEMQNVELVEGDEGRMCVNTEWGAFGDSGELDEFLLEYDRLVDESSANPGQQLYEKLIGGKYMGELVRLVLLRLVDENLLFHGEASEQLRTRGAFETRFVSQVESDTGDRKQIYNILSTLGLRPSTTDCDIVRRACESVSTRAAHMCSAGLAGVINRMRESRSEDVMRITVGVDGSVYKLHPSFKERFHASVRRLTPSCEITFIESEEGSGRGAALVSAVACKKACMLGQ
T1 sequence (Q14397 whole entry, looked up): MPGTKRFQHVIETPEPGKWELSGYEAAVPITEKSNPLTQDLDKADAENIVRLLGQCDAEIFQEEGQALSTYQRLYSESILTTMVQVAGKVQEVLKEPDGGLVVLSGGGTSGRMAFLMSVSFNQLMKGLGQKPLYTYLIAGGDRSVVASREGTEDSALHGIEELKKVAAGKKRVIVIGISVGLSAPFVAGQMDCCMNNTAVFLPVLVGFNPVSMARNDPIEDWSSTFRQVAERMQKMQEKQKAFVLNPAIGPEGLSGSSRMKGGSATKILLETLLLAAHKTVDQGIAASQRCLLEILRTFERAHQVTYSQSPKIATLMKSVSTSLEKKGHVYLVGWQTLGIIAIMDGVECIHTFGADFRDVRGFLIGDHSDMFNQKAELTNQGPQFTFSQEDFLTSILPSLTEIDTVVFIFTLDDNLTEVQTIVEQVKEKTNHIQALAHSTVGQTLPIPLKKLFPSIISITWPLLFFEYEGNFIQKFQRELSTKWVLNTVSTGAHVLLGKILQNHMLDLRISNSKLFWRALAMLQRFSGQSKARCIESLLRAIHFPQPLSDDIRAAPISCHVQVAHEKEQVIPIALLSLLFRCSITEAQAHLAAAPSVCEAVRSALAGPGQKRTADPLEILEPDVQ
Procedure, shortened: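 Resorufin fluorescence (525/590 nm), read each minute over 30 min, reports GCK activity coupled via G6PDH and diaphorase. Reaction: 10 nM GST-GCK, 10 nM FLAG-GKRP, 5 mM glucose, 0.4 mM ATP, 0.15 mM NADP+, 0.1 mM resazurin.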

[2] = target: T1, Hexokinase-4 (Homo sapiens) + Glucokinase regulatory protein (Homo sapiens); experiment: qHTS assay for inhibitors of recombinant human GCK-GKRP interaction: ADP-Glo assay (AID 743206);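 also: plate controls were DMSO plus enzyme for no effect and no enzyme for full effect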
Procedure, shortened: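 Pin-transferred compounds meet a 15 nM GST-GCK/15 nM FLAG-GKRP/2 uM S6P mix (dispense concentrations). ATP is then added to 0.4 mM final with 5 mM glucose, and the reaction runs 60 min at room temperature. ADP is quantified luminescently.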

[3] = target: T1, Hexokinase-4 (Homo sapiens) + Glucokinase regulatory protein (Homo sapiens); experiment: qHTS assay for inhibitors of recombinant human GCK-GKRP interaction: HTRF assay (AID 743207);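 also: 0% = DMSO with GCK present and -100% = DMSO wells lacking GCK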
Procedure, shortened: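 HTRF read-out (ex 320 nm; 615/665 nm emission) after 60 min RT equilibration of 5 nM GST-GCK, 5 nM FLAG-GKRP, 2 uM S6P, compound and anti-FLAG/anti-GST detection antibodies; signal normalized between DMSO wells with and without GCK.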

[4] = qHTS Assay for Identifying Gametocytocidal Compounds (AID 743244);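 also: % is scaled to controls: 0 for no effect and ±100 for the full control effect; actives lower the fluorescent signal which means gametocytes are killed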; conditions: P. falciparum 3D7 stage III-V gametocytes, alamarBlue, 72 h; max response: stronger effect = lower value
Procedure, shortened: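 Viability read-out was resazurin reduction (alamarBlue, 24 h) measured at Ex 525/Em 598 nm. Beforehand, late-stage (III-V) 3D7 P. falciparum gametocytes at 20,000 cells/well were incubated with compound 72 h at 37C under 5% CO2.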

[5] = qHTS assay for measurement of the activity of small molecule inhibitors on Zika virus induced Caspase-3 activity in human iPSC derived neural progenitor cells (hNPCs) (AID 1224857); also: % of control where 0% means no effect; nearly all actives have a fitted effect of over 65% in size
Procedure, shortened: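 Percent inhibition of virus-induced caspase-3/7 luminescence (Caspase-Glo), scaled between uninfected cells and Zika-infected cells. hNPCs received compound 1 hr before ZIKV at 2 FFU/cell, with 6 hours infection at 37 C.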

[6] = qHTS assay for measurement of the activity of small molecule inhibitors on Zika virus induced Caspase-3 activity in human astrocytoma cells (AID 1224859);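 also: plate controls were ZIKV-infected untreated cells for no effect and uninfected cells for full effect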
Procedure, shortened: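 Luminescent caspase-3/7 read-out (30 min reagent, room temperature) in human SNB-19 cells infected 6 h with ZIKV (2 FFU/cell) after 1 h compound pre-incubation; Data were normalised to uninfected and infected wells.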

[7] = Natriuretic polypeptide receptor (hNpr1) antagonism - Pilot counterscreen GloSensor control cell line (AID 1347045; calls by dose curve; also: series mostly up to about 38 µM; % is scaled to controls: 0 for no effect and ±100 for the full control effect)
Procedure, shortened: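 HEK293 cGMP-sensor cells; 2% GloSensor reagent 2 h RT; LOPAC compounds in 1:5 titrations 30-50 min; 50 uM SNP 20 min; luminescence pre-read and post-read.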

[8] = target: Atrial natriuretic peptide receptor 1 (Homo sapiens) (UniProt P16066); experiment: Natriuretic polypeptide receptor (hNpr1) antagonism - Pilot screen (AID 1347049; calls by dose curve;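 also: HEK293 cells with hNpr1 and GloSensor cGMP luciferase stimulated by 0.1 nM hNppA; agonist-evoked cGMP luminescence read 20 min after hNppA addition; series mostly up to about 58 µM; % is scaled to controls: 0 for no effect and ±100 for the full control effect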)
Chain of Atrial natriuretic peptide receptor 1 (Homo sapiens) (P16066 whole entry, looked up): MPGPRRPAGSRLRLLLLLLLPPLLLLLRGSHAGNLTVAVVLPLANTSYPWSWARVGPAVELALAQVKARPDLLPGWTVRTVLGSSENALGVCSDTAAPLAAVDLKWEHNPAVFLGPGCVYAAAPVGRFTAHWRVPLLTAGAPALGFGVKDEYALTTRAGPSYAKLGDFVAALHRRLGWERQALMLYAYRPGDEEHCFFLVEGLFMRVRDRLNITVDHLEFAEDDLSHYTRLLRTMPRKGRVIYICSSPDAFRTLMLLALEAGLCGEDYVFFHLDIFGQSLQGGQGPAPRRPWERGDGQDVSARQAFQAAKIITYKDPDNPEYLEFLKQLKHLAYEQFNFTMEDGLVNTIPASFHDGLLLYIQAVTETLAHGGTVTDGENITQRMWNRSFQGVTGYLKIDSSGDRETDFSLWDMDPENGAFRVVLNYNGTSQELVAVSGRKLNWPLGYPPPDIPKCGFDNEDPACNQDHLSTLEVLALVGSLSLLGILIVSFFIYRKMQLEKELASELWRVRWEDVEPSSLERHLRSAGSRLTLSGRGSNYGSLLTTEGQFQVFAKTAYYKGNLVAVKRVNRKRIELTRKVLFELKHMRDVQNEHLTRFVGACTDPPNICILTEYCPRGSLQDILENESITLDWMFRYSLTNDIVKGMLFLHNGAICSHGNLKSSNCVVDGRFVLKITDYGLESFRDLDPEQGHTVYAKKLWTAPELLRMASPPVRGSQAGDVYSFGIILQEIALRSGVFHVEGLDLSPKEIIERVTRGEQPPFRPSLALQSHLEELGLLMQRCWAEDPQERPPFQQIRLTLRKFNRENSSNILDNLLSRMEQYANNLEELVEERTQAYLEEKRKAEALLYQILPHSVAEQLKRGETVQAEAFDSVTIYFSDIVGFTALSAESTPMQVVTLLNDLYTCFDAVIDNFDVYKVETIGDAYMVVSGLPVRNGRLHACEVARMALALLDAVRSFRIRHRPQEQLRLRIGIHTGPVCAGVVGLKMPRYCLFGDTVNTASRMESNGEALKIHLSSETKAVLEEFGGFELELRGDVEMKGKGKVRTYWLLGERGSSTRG
Procedure, shortened: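 Receptor antagonism read as cGMP-dependent luminescence in hNpr1/pGS-40F HEK293 cells: pre-read after 30 min compound exposure, post-read 20 min after hNppA agonist at 0.1 nM final, all at room temperature, protected from light; A-71915 titration as control.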

[9] = target: Atrial natriuretic peptide receptor 2 (Homo sapiens) (UniProt P20594); experiment: Natriuretic polypeptide receptor (hNpr2) antagonism - Pilot subtype selectivity assay (AID 1347050; calls by dose curve; also: % is scaled to controls: 0 for no effect and ±100 for the full control effect)
Chain of Atrial natriuretic peptide receptor 2 (Homo sapiens) (P20594 whole entry, looked up): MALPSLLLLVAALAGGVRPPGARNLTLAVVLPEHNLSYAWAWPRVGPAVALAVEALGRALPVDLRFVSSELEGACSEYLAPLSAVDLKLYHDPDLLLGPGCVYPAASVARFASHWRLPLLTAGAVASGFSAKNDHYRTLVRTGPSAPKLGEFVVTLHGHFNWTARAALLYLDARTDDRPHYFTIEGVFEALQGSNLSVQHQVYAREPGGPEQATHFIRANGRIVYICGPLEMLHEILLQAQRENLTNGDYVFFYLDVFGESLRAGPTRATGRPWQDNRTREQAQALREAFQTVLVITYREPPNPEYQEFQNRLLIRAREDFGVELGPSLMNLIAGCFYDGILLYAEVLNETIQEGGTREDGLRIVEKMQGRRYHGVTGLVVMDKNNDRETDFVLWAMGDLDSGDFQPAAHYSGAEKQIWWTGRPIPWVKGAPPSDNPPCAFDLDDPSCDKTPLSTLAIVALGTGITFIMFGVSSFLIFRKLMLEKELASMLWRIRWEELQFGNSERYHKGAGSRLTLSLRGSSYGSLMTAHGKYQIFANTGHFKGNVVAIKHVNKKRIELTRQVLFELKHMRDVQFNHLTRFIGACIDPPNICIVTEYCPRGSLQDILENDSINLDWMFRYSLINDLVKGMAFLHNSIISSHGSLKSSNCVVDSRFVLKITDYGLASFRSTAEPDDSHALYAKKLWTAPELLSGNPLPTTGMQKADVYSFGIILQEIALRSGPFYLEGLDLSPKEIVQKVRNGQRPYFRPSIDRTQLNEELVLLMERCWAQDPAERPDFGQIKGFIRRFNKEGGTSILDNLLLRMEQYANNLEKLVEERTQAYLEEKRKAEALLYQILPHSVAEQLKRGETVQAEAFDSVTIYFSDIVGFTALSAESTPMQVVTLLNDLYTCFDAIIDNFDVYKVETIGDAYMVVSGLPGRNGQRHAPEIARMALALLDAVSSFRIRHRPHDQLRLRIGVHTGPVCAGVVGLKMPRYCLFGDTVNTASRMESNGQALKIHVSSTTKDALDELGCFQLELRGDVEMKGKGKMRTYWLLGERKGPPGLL
Procedure, shortened: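 Antagonist mode: compounds (LOPAC1280, seven 1:5 dilutions) added 30 min before 1 nM hNppC stimulation of hNpr2-HEK293 cGMP-sensor cells; luminescence read before and 20 min after agonist at ambient temperature.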

CCCn1c(=O)c2[nH]c(C3CCCC3)nc2n(CCC)c1=O
inactive: Potency [1] | Potency [2] | Potency [3] | max response [4] 13.8% | Potency [5] | Potency [6] | Potency [7] | Potency [8] | Potency [9]

O=C(O)C1=CCCN(CCON=C(c2ccccc2)c2ccccc2)C1
inactive: Potency [1] | Potency [2] | Potency [3] | max response [4] -12.8% | Potency [5] | Potency [6] | Potency [7] | Potency [8] | Potency [9]

NCCC1CCCC(CCN)N1 (configuration not stated)
inactive: Potency [1] | Potency [2] | Potency [3] | max response [4] 30.6% | Potency [5] | Potency [6] | Potency [7] | Potency [8] | Potency [9]

N=C(N)c1ccc(N)cc1
inactive: Potency [1] | Potency [2] | Potency [3] | max response [4] -4.7% | Potency [5] | Potency [6] | Potency [7] | Potency [8] | Potency [9]

C=CCNc1ncnc2ccc(Br)cc12
inactive: Potency [1] | Potency [2] | Potency [3] | max response [4] 27.4% | Potency [5] | Potency [6] | Potency [7] | Potency [8] | Potency [9]

N[C@@H](Cc1ccc(F)cc1)C(=O)O
inactive: Potency [1] | Potency [2] | Potency [3] | max response [4] 19.5% | Potency [5] | Potency [6] | Potency [7] | Potency [8] | Potency [9]

COc1ccc(-c2ccc(N)[n+](CCCC(=O)O)n2)cc1
inactive: Potency [1] | Potency [2] | Potency [3] | max response [4] 23.8% | Potency [5] | Potency [6] | Potency [7] | Potency [8] | Potency [9]

NC1(C(=O)O)CCc2cc(C(=O)O)ccc21 (configuration not stated)
inactive: Potency [1] | Potency [2] | Potency [3] | max response [4] 9.78% | Potency [5] | Potency [6] | Potency [7] | Potency [8] | Potency [9]

Nc1nc2ccc(Cl)cc2c2nc(-c3ccco3)nn12
inactive: Potency [1] | Potency [2] | Potency [3] | max response [4] -3.79% | Potency [5] | Potency [6] | Potency [7] | Potency [8] | Potency [9]

Nc1ncnc2c1nc(Br)n2C1OC2COP(=O)(O)O[C@@H]2C1O (some centres not stated)
inactive: Potency [1] | Potency [2] | Potency [3] | max response [4] 31.4% | Potency [5] | Potency [6] | Potency [7] | Potency [8] | Potency [9]

CNc1cc(NS(=O)(=O)c2ccc(N)cc2)nc(NC)n1
inactive: Potency [1] | Potency [2] | Potency [3] | max response [4] 12.8% | Potency [5] | Potency [6] | Potency [7] | Potency [8] | Potency [9]

O=C(O)c1ccccc1Nc1cccc(OCc2ccc3ccccc3n2)c1
inactive: Potency [1] | Potency [2] | Potency [3] | max response [4] 1.28% | Potency [5] | Potency [6] | Potency [7] | Potency [8] | Potency [9]

C[C@H]1CC2C3CCC4=CC(=O)C=C[C@]4(C)[C@@]3(Cl)[C@@H](O)C[C@]2(C)[C@@]1(O)C(=O)CO (some centres not stated)
inactive: Potency [1] | Potency [2] | Potency [3] | max response [4] -6.5% | Potency [5] | Potency [6] | Potency [7] | Potency [8] | Potency [9]

CC(=O)O[C@H]1Cc2ccccc2N(C(N)=O)c2ccccc21
inactive: Potency [1] | Potency [2] | Potency [3] | max response [4] 18.2% | Potency [5] | Potency [6] | Potency [7] | Potency [8] | Potency [9]

CC1CCN(CC[C@H]2CCCN2S(=O)(=O)c2cccc(O)c2)CC1
inactive: Potency [1] | Potency [2] | Potency [3] | max response [4] 10.9% | Potency [5] | Potency [6] | Potency [7] | Potency [8] | Potency [9]

C[C@H](O)C(=O)C1=Nc2c(nc(N)[nH]c2=O)NC1
inactive: Potency [1] | Potency [2] | Potency [3] | max response [4] 13.3% | Potency [5] | Potency [6] | Potency [7] | Potency [8] | Potency [9]

Oc1ccc(Cn2cc[nH]c2=S)cc1
inactive: Potency [1] | Potency [2] | Potency [3] | max response [4] 24% | Potency [5] | Potency [6] | Potency [7] | Potency [8] | Potency [9]

NS(=O)(=O)c1cccc2c1c([N+](=O)[O-])cc1nc(O)c(O)nc12
inactive: Potency [1] | Potency [2] | Potency [3] | max response [4] 24.6% | Potency [5] | Potency [6] | Potency [7] | Potency [8] | Potency [9]
